Screens as filed in PubChem.
Rows were chosen to be rich in hits. Some 3% of all compounds tested hit in one or more screens of this group.
SENP7 inh: SENP7 protease inhibitors, primary screen, biochemical, luminescence, uHTS; AID 434973, 2010; hit rate 1.5% among 330,000; Sentrin-specific protease 7 (Homo sapiens), Q9BQF6; inhibition, % at 5 µM; recombinant SENP7, Z-RLRGG-aminoluciferin luminescence, 40 min;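 active = inhibition above about 50% at the single test dose, limit read from the data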;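 also: plate controls were DMSO with enzyme for no effect and no enzyme buffer wells for full effect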
Target sequence (Q9BQF6 706-1050 limits assumed): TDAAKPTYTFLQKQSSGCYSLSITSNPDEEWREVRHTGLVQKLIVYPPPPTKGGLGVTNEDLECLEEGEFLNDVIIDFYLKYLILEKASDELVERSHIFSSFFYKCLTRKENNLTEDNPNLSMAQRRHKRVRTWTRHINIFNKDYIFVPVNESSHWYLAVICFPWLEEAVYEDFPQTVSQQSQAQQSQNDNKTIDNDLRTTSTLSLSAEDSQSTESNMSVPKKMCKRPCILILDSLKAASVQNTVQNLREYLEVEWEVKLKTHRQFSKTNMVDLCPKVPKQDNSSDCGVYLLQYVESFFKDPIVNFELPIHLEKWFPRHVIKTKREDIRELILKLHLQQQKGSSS
SENP6 inh: SENP6 protease inhibitors, primary screen, biochemical, luminescence, uHTS. Recombinant SENP6 catalytic domain, aminoluciferin luminescence. AID 2599, 2010. inhibition, % at 10 µM. Sentrin-specific protease 6 (Homo sapiens), Q9GZR1. hit rate 1.8% among 330,000;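 active = inhibition above about 50% at the single tested dose, limit read from the data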;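 also: plate controls were DMSO wells with enzyme for no effect and DMSO wells lacking enzyme for full effect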
PPC-1+TRAIL kill: compounds killing PPC-1 cancer cells with TRAIL present, primary screen, TRAIL potentiator project, ATPLite luminescence, uHTS; cell killing (% activity), % at 4 µM or 5 µM; PPC-1 cells + TRAIL, ATPLite viability luminescence; hit rate 0.41% among 220,000; AID 1443, 2008;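 active = cell killing above 50% in the first pass at 4 µM, then a duplicate retest at 5 µM averaging 50% or more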;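 also: plate controls were cells with TRAIL plus DMSO for no effect and medium-only wells lacking cells for full effect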
SENP8 block-1: SENP8 protease inhibitors, primary screen, biochemical, luminescence; hit rate 1.2% among 330,000; AID 2540, 2010; purified SENP8, Z-RLRGG-aminoluciferin cleavage; Sentrin-specific protease 8 (Homo sapiens), Q96LD8; inhibition, % at 10 µM; in the data active = inhibition above about 50%
Target sequence (Q96LD8 whole entry, looked up): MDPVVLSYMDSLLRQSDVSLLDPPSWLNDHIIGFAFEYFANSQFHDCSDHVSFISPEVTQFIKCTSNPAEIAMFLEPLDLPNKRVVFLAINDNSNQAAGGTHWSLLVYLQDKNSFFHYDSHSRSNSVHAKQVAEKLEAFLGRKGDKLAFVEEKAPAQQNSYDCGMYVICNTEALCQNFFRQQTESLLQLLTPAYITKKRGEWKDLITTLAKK
TRAIL sens C8: viability loss with TRAIL in NB7+C8 cells, primary screen, TRAIL sensitizer project, cell-based, ATPlite luminescence | inhibition (viability loss, TRAIL sensitization), % at 10 µM | hit rate 1% among 360,000 | AID 624354, 2012;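 active = compounds causing at least 50% loss of cell viability in the single-dose screen, relative to plate controls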
SENP8 block-2: human SENP8 protease inhibitors, primary screen, biochemical, fluorescence, Nedd8 protein substrate, uHTS | recombinant SENP8 | inhibition, % at 20 µM | hit rate 0.64% among 360,000 | AID 602440, 2012; in the data active = inhibition mostly above about 40%, no sharp cut-off; inactive = mostly below about 27%
SENP8 conf: SENP8 protease inhibitors, retest, confirmation, biochemical, luminescence, single concentration | hit rate 40% among 6,200 | inhibition, % at 12.5 µM | Recombinant SENP8, Z-RLRGG-aminoluciferin luminescence, 60 min | shares compounds with SENP7 inh;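 active = mean inhibition across replicates above about 50%, limit read from the data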
SENP6 conf: SENP6 protease inhibitors, confirmation, biochemical, luminescence, single concentration | AID 488915, 2010 | shares compounds with SENP7 inh | recombinant SENP6, Z-RLRGG-aminoluciferin luminescence | inhibition, % at 12.5 µM | hit rate 58% among 6,200
SENP7 confirm: SENP7 protease inhibitors, retest, confirmation, biochemical, luminescence, single concentration | inhibition, % at 12.5 µM | AID 488917, 2010 | shares compounds with SENP7 inh | hit rate 69% among 6,200 | recombinant SENP7, Z-RLRGG-aminoluciferin luminescence, 40 min
Casp3 SENP sel: caspase-3 protease inhibitors, confirmation, selectivity assay for SENP inhibitor project, biochemical, single concentration. AID 488918, 2010. inhibition, % at 12.5 µM. shares compounds with SENP7 inh. purified caspase-3, Z-DEVD-aminoluciferin luminescence, 60 min. hit rate 60% among 6,200;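 active = mean inhibition above about 50%, limit read from the data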;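 also: plate controls were enzyme with DMSO for no effect and wells without caspase-3 for full effect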
SENP luc ctr: counter-screen for SENP inhibitors: luminescence interference. shares compounds with SENP7 inh. Pre-incubated SENP8/Z-RLRGG-aminoluciferin, luciferase luminescence interference. inhibition, % at 12.5 µM. hit rate 39% among 6,200. AID 488919;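 active = mean inhibition above about 50% when retested at one dose, limit read from the data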;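 also: plate controls were DMSO wells with completed reaction for no effect and substrate without enzyme for full effect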
The depositor's hits bear a star; nt = no result shown.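 The calls were made as follows, unless noted: active = mean inhibition above about 50% in the one-dose retest (limit read from the data); inactive = the rest.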

SMILES	SENP7 inh	SENP6 inh	PPC-1+TRAIL kill	SENP8 block-1	TRAIL sens C8	SENP8 block-2	SENP8 conf	SENP6 conf	SENP7 confirm	Casp3 SENP sel	SENP luc ctr
CCOCc1cc(CN2CCC(CCC(=O)NC3CC3)CC2)ccc1OC	1	-11	nt	2	-9	-1	nt	nt	nt	nt	nt
Cc1sc2ncnc(OCC(=O)N3CCN(C(=O)c4ccco4)CC3)c2c1C	0	-19	-8	-7	0	4	nt	nt	nt	nt	nt
CC(=O)Nc1ccc2c(c1)OCCOCCOc1cc(NC(C)=O)ccc1OCCOCCOCCO2	2	-14	-2	-2	nt	nt	nt	nt	nt	nt	nt
CCCc1cc(C(=O)Nc2ccc(F)cc2F)no1	40	63*	12	38	-6	13	8	39	71*	60*	0
CC(=O)c1ccc(NS(=O)(=O)c2ccc(N)cc2)cc1	0	-10	15	5	0	4	nt	nt	nt	nt	nt
COc1ccc(-c2cc(C(=O)Nc3cccc(O)c3)no2)cc1	99*	97*	nt	93*	73*	12	93*	94*	101*	95*	57*
c1ccc(CN2CCOCC2)cc1	87*	-7	16	1	-17	4	4	0	-3	-2	-3
Cc1ccccc1-c1nnc(-c2ccccc2C)o1	85*	77*	16	58*	7	1	13	29	63*	41	11
CC(=O)Oc1ccc(C(=O)Cc2ccc3ccccc3n2)c(O)c1C	74*	-7	14	1	43	33	-24	-14	-4	-1	-4
COc1cc2ccccc2cc1C(=O)Nc1ccc(O)cc1	57*	63*	nt	44	39	-89	8	37	87*	60*	3
Oc1c(N=Nc2ccc(F)cc2)ccc2ccccc12	99*	82*	nt	86*	53*	42*	38	45	21	78*	12
Cc1ccc(NC(=O)C(=O)c2c[nH]c3ccccc23)cc1	70*	66*	nt	47	30	16	52*	49	87*	45	11
NNc1nc2c(-c3ccc(Cl)cc3)nnn2c2ccccc12	45	85*	29	48	37	-479	-17	-11	-5	2	-4
CC(OC(=O)c1ccc([N+](=O)[O-])s1)C(=O)Nc1ncc(Cl)cc1Cl (stereo not given)	25	60*	3	62*	-3	19	14	23	5	-6	-5
CCOc1c(Cl)cc(C(=O)Nc2cccc(C(=O)O)c2)cc1Cl	88*	95*	20	92*	11	5	95*	96*	101*	54*	96*
O=S(=O)(/N=C(/Nc1cccc2ccccc12)c1ccc(F)cc1)c1ccccc1	2	1	nt	5	-2	26	nt	nt	nt	nt	nt
Cc1c(N2C(=O)/C(=C/c3ccccc3)SC2=S)c(=O)n(-c2ccccc2)n1C	13	-10	9	1	0	24	nt	nt	nt	nt	nt
Cc1sc2nc(CSCC(=O)NC3(C#N)CCCCC3)[nH]c(=O)c2c1C	-9	-7	nt	-8	9	-86	nt	nt	nt	nt	nt
Cc1c(NC(=O)C(C)OC(=O)C23CC4CC(CC(Br)(C4)C2)C3)c(=O)n(-c2ccccc2)n1C (stereo not given)	-8	-4	18	-8	-5	0	nt	nt	nt	nt	nt
Cc1ccc(N2Cc3ccccc3C2=O)cc1	94*	93*	nt	89*	58*	-19	91*	93*	101*	95*	54*
CC(C)CN1CCN(CCCOC(=O)Nc2cccc3ccccc23)CC1C (stereo not given)	nt	nt	nt	nt	16	-54	nt	nt	nt	nt	nt
O=C(CCN1C(=O)/C(=C\C=C\c2ccccc2)SC1=S)Nc1ccccc1C(=O)O	3	-1	nt	9	17	-2	nt	nt	nt	nt	nt
CC(Nc1n[nH]c(=O)[nH]c1=O)C(=O)N/N=C/c1cccs1 (stereo not given)	-2	2	14	7	2	7	nt	nt	nt	nt	nt
O=[N+]([O-])c1cccnc1NCCNc1ncc(C(F)(F)F)cc1Cl	58*	67*	8	36	-7	26	60*	56*	83*	37	47
Cc1ccsc1C(=O)NNC(=S)NCC(C)C	10	5	8	4	0	6	nt	nt	nt	nt	nt
SMILES	SENP7 inh	SENP6 inh	PPC-1+TRAIL kill	SENP8 block-1	TRAIL sens C8	SENP8 block-2	SENP8 conf	SENP6 conf	SENP7 confirm	Casp3 SENP sel	SENP luc ctr
O=C(CSC(=S)N1CCCCC1)c1ccccc1	74*	74*	34	63*	54*	14	-5	63*	90*	73*	67*
O=C1CC(c2ccccc2)Cc2nc(N3CCc4ccccc43)ncc21 (stereo not given)	-2	-5	nt	-2	-9	-270	nt	nt	nt	nt	nt
C[C@@H]1CCC2[C@](C)(CO)[C@@H](O)CC[C@]2(C)[C@@]12CC[C@@](CO)(CC(=O)O)O2 (stereo not given in full)	1	7	nt	5	-2	14	nt	nt	nt	nt	nt
CC1CCC(C(C)C)C(OC(=O)CSc2n[nH]c(=O)[nH]c2=O)C1 (stereo not given)	-4	0	14	51*	-13	5	-3	5	9	3	-9
O=C(c1ccco1)c1coc2c1cc(O)c1ccccc12	20	60*	36	-5	0	21	-14	7	-1	1	-3
CCN1CCc2c(sc(NC(=S)NC(=O)c3ccccc3)c2C#N)C1	46	56*	33	14	-12	-47	28	27	34	44	18
O=C(Nc1ccc2c(c1)OCO2)c1ccc(Cl)cc1Cl	72*	52*	nt	55*	71*	12	36	56*	86*	69*	64*
c1ccc(-c2onc(-c3ccco3)c2-c2ccc3[nH]ccc3c2)cc1	-8	13	nt	-9	12	-53	nt	nt	nt	nt	nt
Cc1cccc(C(=O)Nc2sc(-c3ccccc3)cc2C(=O)O)c1	0	85*	18	65*	4	-432	78*	75*	72*	16	84*
